Only some compounds are listed: those with a hit (about 3.2% of all), similar ones and a draw of the others.
USP2a block: blocks human ubiquitin-specific protease USP2a; O75604; hit rate 0.01% among 330,000; Potency, µM (titrated, usually from 38.3 µM), inactives show at the highest dose activity change, negative = inhibition, most hits filed as inhibitors; USP2 core, Ub-CHOP2 coupled fluorogenic reporter, 485/531; AID 463254;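 note: potency is the fitted concentration of half-maximal effect; plate controls were DMSO wells for no effect and full inhibition by NEM control for full effect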
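USP2 core (10nM final) preincubated 30min RT with compound in 20mM Tris-HCl pH 8.0, 2mM CaCl2, 2mM beta-mercaptoethanol, 0.05% CHAPS; 25nM Ub-CHOP2 plus 25nM reporter substrate added, fluorescence (Ex485/Em531) read after 60min.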
FBPA coupling cs: counter-screen for Giardia aldolase inhibitors: coupling enzyme system. coupling enzyme system counterscreen, AmpLite Red fluorescence. activity change, negative = inhibition, % at 58.2 µM, hits read low. hit rate 0.67% among 290,000; in the data active = activity change below about -30%
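Counterscreen of the coupled detection system alone, without aldolase: glyceraldehyde-3-phosphate coupling enzymes plus AmpLite Red readout. Compounds at 57.5 uM final, 10 min RT preincubation, 20 min RT reaction, fluorescence 525/598 nm.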
VDR inh: inhibitors of human vitamin D receptor; P11473; VDR-SRC2-3 peptide fluorescence polarization, 2 h; Potency, µM, for inactives: max response, negative = inhibition, most hits filed as inhibitors; hit rate 0.93% among 400,000; note: potency is the fitted concentration of half-maximal effect
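After 23 nl compound addition and a short centrifugation, plates sat for 2 hours at ambient temperature; polarization of fluorescence then indicated loss of VDR binding to peptide SRC2-3.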
GALK inhibitor: blocks human galactokinase activity; P51570; Potency, µM (titrated, usually from 57.5 µM), for inactives: top-dose activity change, negative = inhibition, actives largely listed as inhibitors; hit rate 0.007% among 270,000; Purified GALK, Kinase-Glo residual ATP luminescence; note: potency is the fitted concentration of half-maximal effect
Target sequence (P51570 whole entry, looked up): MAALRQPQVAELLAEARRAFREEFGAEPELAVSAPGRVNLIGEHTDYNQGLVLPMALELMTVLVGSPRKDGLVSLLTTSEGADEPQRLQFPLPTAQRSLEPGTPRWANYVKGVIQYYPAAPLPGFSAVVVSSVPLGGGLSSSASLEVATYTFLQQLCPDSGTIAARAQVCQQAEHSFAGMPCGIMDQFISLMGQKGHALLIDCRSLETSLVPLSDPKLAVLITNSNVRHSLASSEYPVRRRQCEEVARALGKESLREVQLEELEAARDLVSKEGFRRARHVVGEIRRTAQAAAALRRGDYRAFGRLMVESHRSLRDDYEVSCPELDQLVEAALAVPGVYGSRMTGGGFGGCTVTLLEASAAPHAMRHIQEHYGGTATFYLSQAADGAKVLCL
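Compounds were pin-transferred into ATP buffer (35 uM final), then GALK plus galactose (5 nM, 100 uM final) was added. After 1 h at room temperature, Kinase-Glo Plus was added and luminescence read after 10 min.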
USP1 inh: USP1/UAF1 (human) deubiquitinase inhibition; O94782; recombinant USP1/UAF1, Ub-Rhodamine cleavage fluorescence; Potency, µM (titrated, usually from 57.1 µM), for the others: at the highest dose activity change, negative = inhibition, most hits filed as inhibitors; hit rate 0.23% among 390,000; note: potency is the fitted concentration of half-maximal effect; nearly all actives have a fitted effect of over 60% in size
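USP1/UAF1 complex (1 nM) preincubated 15 min at room temperature with compound, then Ub-Rho substrate (150 nM final) added. Kinetic fluorescence at 480/540 nm over 6 reads at 60 s intervals; 50 mM HEPES pH 7.8, 0.5 mM EDTA, 0.1 mg/ml BSA, 1 mM TCEP, 0.01% Tween-20.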
PLK1 PBD inh: inhibitors of human PLK1 polo-box domain binding. Plk1 PBD binding of FITC phosphopeptide, fluorescence polarization. Potency, µM, without a hit: max response, negative = inhibition, hits mostly inhibitors. hit rate 2.8% among 360,000. AID 720504; note: potency is the fitted concentration of half-maximal effect; series mostly up to about 57 µM; nearly all actives have a fitted effect of over 65% in size
Active calls of the source: *; ? = inconclusive; nt = no result given; ! = repeats disagree. Unless noted, calls come from the whole dose curve; as a rule, active = well fitted curve in the direction sought with a large enough effect; inconclusive = small, poorly fitted or top-dose-only effect, or another doubt; inactive = no such curve, though single readings can be large; an effect the other way counts as inactive or inconclusive. Unless noted, % is set by controls: 0 for no effect and ±100 for the full control effect.

SMILES	USP2a block	FBPA coupling cs	VDR inh	GALK inhibitor	USP1 inh	PLK1 PBD inh
COc1ccc2c(c1O)-c1ccccc1CCN(C)C2	3%	2	-10%	1%	17%	-2%
CCOC(=O)CC(=O)CSc1nc(-c2cccnc2)ccc1C#N	1%	2	5%	0%	32µM*	-3%
O=C(O)COc1ccccc1/C=N/NC(=O)c1ccc(F)cc1	3%	1	1%	1%	-17%	-7%
Cn1c(=O)[nH]c(=O)c2c1nc([N+](=O)[O-])n2Cc1ccccc1	0%	-45*	?	7%	-19%	2.4µM*
C=C1CC(Cn2cc(Br)c(=O)[nH]c2=O)(c2ccc(-c3ccccc3)cc2)OC1=O (centres undefined)	nt	nt	?	nt	-4%	24µM*
CCc1ccc(NC2=NC(C(=O)c3ccccc3)CC(=O)N2)cc1 (centres undefined)	0%	8	-12%	1%	-3%	-3%
Nn1c(-c2ccc(O)cc2)nnc1-c1ccc(O)cc1	10%	2	?	-2%	-13%	-18%
COCCN(CCOC)Cc1c(O)ccc2c1O/C(=C\c1ccc(C)o1)C2=O	?	-15	-5%	-2%	32µM*	7%
COc1ccc(S(=O)(=O)NC2CCCCC2)cc1-n1cnnn1	0%	0	-16%	2%	-5%	27µM*
COC(=O)C1=C(C)N(c2cccc(OC)c2)C(=O)/C1=C\c1ccco1	-3%	-2	?	-2%	-18%	30µM*
COCCCNC(=O)/C(C#N)=C/c1ccc(OCC(=O)O)c(OC)c1	1%	-1	-5%	nt	-12%	21µM*
Cc1c(CCC(=O)O)c(=O)oc2c(C)c3occ(-c4ccc(Br)cc4)c3cc12	-7%	-8	-1%	-1%	-18%	27µM*
Cc1ccccc1-c1c(C)oc2cc(O)ccc2c1=O	1%	6	-2%	3%	?	-9%
O=C(NCc1ccccn1)/C(=N/O)c1ccccc1	0%	1	-17%	0%	-16%	3.4µM*
CCOC(=O)C(C(=O)OCC)c1cc(Br)c2noc3c2c1C(=O)c1ccccc1-3	?	-64*	?	-1%	44%	1.9µM*
CC(C)Cc1cc(C(=O)Nc2sc3c(c2C#N)CCCC3)no1	2%	1	-22%	-1%	-21%	?
CCc1ccccc1N=C1S/C(=C/c2ccccc2OCC(=O)N2CCOCC2)C(=O)N1C	3%	0	-6%	-1%	-10%	-5%
COc1ccc(C)cc1NC(=O)Cc1csc(NC(=O)Nc2ccccc2OC)n1	nt	nt	nt	nt	-14%	30µM*
COC1=CC(=O)C(O)=C/C1=C\C=C\c1ccccc1	nt	-17	2.8µM*	nt	nt	nt
C[C@@H]1CN([C@H](C)CO)S(=O)(=O)c2ccc(Br)cc2O[C@@H]1CN(C)Cc1ccc(-c2ccccc2)cc1	nt	nt	nt	nt	25µM*	-3%
S=C(c1cn(Cc2ccccc2)c2ccccc12)N1CCOCC1	3%	-1	21%	0%	-14%	-9%
C[C@@H]1CCCCO[C@@H](CN(C)S(=O)(=O)c2ccccc2)[C@@H](C)CN([C@H](C)CO)C(=O)c2cc(N(C)C)ccc2O1	nt	nt	nt	nt	-13%	-26%
Nc1c(C(=O)NC2CC2)c2nc3ccccc3nc2n1-c1ccc2c(c1)OCO2	0%	-22	2%	0%	-18%	-4%
CCCC(=O)Nc1nc(-c2ccccc2)c(CC)s1	-1%	-2	4%	-4%	-22%	-19%
O=C(CN1CCN(c2ccc(F)cc2)CC1)Nc1ccc2c(c1)OCCO2	1%	0	10%	4%	-15%	-6%
SMILES	USP2a block	FBPA coupling cs	VDR inh	GALK inhibitor	USP1 inh	PLK1 PBD inh
COc1cccc(-c2csc(NC3OC(=O)c4c3ccc(OC)c4OC)n2)c1 (centres undefined)	-1%	5	-13%	4%	-19%	-14%
O=C(c1ccc(Cl)cc1)C(CN1CCCC1)c1ccccc1 (centres undefined)	2%	-1	25µM*	3%	-32%	0%
O=C1c2cccc3c([N+](=O)[O-])c(O)cc(c23)C(=O)N1Nc1ccccc1	0%	5	?	-1%	-20%	27µM*
Cc1ccc(S(=O)(=O)Nc2ccccc2C(=O)NCC2CCCO2)cc1 (centres undefined)	1%	4	-5%	-2%	-8%	-3%
O=C(Cn1cc2c(n1)CCCCC2)Nc1ccccc1Cl	2%	3	11%	nt	-14%	5%
Cc1nonc1C(=O)N/N=C/c1ccncc1	4%	3	13%	7%	-21%	-2%
Cc1cc(O)c(C(C)C)cc1N=Cc1ccccc1[N+](=O)[O-]	nt	nt	32µM*	nt	?	-3%
C=CCn1c(C)cc(C(=O)COC(=O)c2ccc(N)c([N+](=O)[O-])c2)c1C	4%	-1	?	-2%	-17%	5%
CC(C)(C)C1CCc2c(sc(NC(=O)C3CCCO3)c2C(N)=O)C1 (centres undefined)	1%	nt	10%	2%	-1%	-11%
CC1CCC(C(C)C)C(OC(=O)C[n+]2cccc(C(N)=O)c2)C1 (centres undefined)	-1%	2	?	0%	-15%	2.4µM*
CCCC1Nc2ccc(C(=O)O)cc2C2C=CCC12 (centres undefined)	6%	-3	-37%	2%	-17%	?
CCOC(=O)c1c(C)[nH]c(C)c1C(=O)COC(=O)C1CCCN1S(=O)(=O)c1ccccc1F (centres undefined)	-1%	1	12%	4%	-8%	-1%
CCCCCCC1(C)NC(=S)N(c2ccccc2)N1 (centres undefined)	2%	-1	?	1%	-18%	19µM*
Oc1ccccc1C=Nc1cccc2ccccc12	-1%	-2	-12%	-2%	-23%	-3%
COc1ccc(CCNCC(=O)Nc2ccccc2C(F)(F)F)cc1	5%	-1	-26%	4%	-11%	27µM*
COc1cc(O)c(NC(C)=O)c2nonc12	1%	-54*	-81%	0%	?	-16%
Cc1cccc(-n2c(O)c(C=Nc3ccc4c(c3)OCO4)c3ccccc3c2=O)n1	3%	-2	-2%	6%	-26%	-23%
CCOC(=O)CSc1nc2c(sc(=S)n2-c2ccccc2)c(=O)n1-c1ccc(OC)cc1OC	-4%	1	?	nt	-5%	4.7µM*

High-throughput results: PubChem, National Center for Advancing Translational Sciences (NCATS)
